The full ranking holds about 1,000 compounds; the median of “relative growth recovery (pomalidomide 10 uM = 100%, DMSO = 0%)” is about -1.6, and the highest 2% start at about 21. The sample holds the highest values, similar compounds and a random draw of the others, so the mix is not that of the screen.
Each compound was assayed on HEK293FT dCK*-IKZF1 (assay: relative growth recovery (pomalidomide 10 uM = 100%, DMSO = 0%); higher = more growth rescue (IKZF1 fusion degradation)). Settings: compound concentration: 5 uM; AraC concentration: 0.3 uM; overnight pretreatment + 4 days AraC.
Experimental: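 Growth recovery screen of the molecular-glue-like (Specs) library. HEK293FT cells expressing a dCK*-IKZF1 fusion (primary) or dCK* alone (counter) were pretreated overnight with compound at 5 uM, then given 0.3 uM AraC for 4 days. Hoechst nuclei were counted by imaging. Primary: normalised to pomalidomide (100%) and DMSO (0%), mean of 2 replicates. Counter: normalised to no-AraC (100%) and AraC+DMSO (0%), single replicate.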

| Compound | relative growth recovery |
| --- | --- |
| Cc1cc(C)nc(NS(=O)(=O)c2ccc(NC(=O)c3ccc(Cl)cc3Cl)cc2)n1 | -0.215% |
| COc1ccc(NS(=O)(=O)c2ccc(N)cc2)nn1 | 3.75% |
| COc1ccc(NC(=O)CN2CCC(c3cccc(Nc4nc(C)cs4)n3)CC2)cc1 | 32.9% |
| Cc1cnc(Nc2cccc(C3CCN(CC(=O)Nc4c(F)cccc4F)CC3)n2)s1 | -13.4% |
| CC(=O)N1CCC(Cc2cccc(Nc3nc(C)cs3)n2)CC1 | 10.6% |
| Cc1cc(C)nc(NS(=O)(=O)c2ccc(NC(=O)CSc3nc4c(cc3C#N)CCC4)cc2)n1 | -6.17% |
| Cc1nc(Nc2cccc(C3CN(C(=O)CCc4c(C)n[nH]c4C)CCO3)n2)sc1C (stereo not drawn) | -0.835% |
| Cc1ccc(OCC(=O)Nc2ccc(S(=O)(=O)Nc3nc(C)cc(C)n3)cc2)cc1 | -1.25% |
| Cc1cnc(Nc2cccc(C3CCN(C(=O)CCn4ncc5ccccc54)CC3)n2)s1 | -1.66% |
| CC(=O)N1CCC(c2cccc(Nc3ncc(C)s3)n2)CC1 | -19% |
| Cc1cc(C)nc(NS(=O)(=O)c2ccc(NC(=O)c3ccccc3I)cc2)n1 | -0.26% |
| COc1ccc(Cl)c2c1[nH]c1nc(SCC(=O)Nc3ccc(Cl)cc3)nnc12 | 2.88% |
| Cc1cccc(C(=O)Nc2ccc(S(=O)(=O)Nc3nc(C)cc(C)n3)cc2)c1 | 4.85% |
| Cc1ccnc(Nc2nc(-c3sc(NC(=O)c4ccccc4)nc3C)cs2)c1 | 111% |
| Cc1cc(OCC(=O)Nc2ccc(S(=O)(=O)Nc3ncccn3)cc2)ccc1Cl | -0.26% |
| Cc1ccc(C)c2c1[nH]c1nc(SCC(=O)Nc3cccc(F)c3)nnc12 | -2.81% |
| Cc1ccc(Nc2nc(C3CCCN3C(=O)/C=C/c3csc(C)n3)cs2)nc1 (stereo not drawn) | 0.31% |
| Cc1csc(Nc2cccc(C3CCN(CC(=O)NCc4ccccn4)CC3)n2)n1 | -8.2% |
| Nc1ccc(Oc2ccc3c(c2)C(=O)N(c2ccccc2)C3=O)cc1 | 2.54% |
| O=C(O)CN1CCN(c2cccc3c2C(=O)N(C2CCC(=O)NC2=O)C3=O)CC1 (stereo not drawn) | 0.995% |
| Cc1ccn2cc(C(=O)N3CCCC3c3cccc(Nc4nc(C)c(C)s4)n3)nc2c1 (stereo not drawn) | 39.7% |
| Cc1nc(Nc2cccc(C3CCN(C(=O)CCc4c(C)n[nH]c4C)CC3)n2)sc1C | 26% |
| COc1ccc(Cl)cc1C(=O)Nc1ccc(S(=O)(=O)Nc2nccc(C)n2)cc1 | -1.7% |
| Cc1cnc(Nc2cccc(C3CN(C(=O)CCC4CCCCC4)CCO3)n2)s1 (stereo not drawn) | 7.2% |

| Compound | relative growth recovery |
| --- | --- |
| COc1cccc(OC)c1C(=O)N1CCOC(c2cccc(Nc3nc(C)cs3)n2)C1 (stereo not drawn) | 7.41% |
| O=C(/C=C/c1ccccc1)N1CCCC(c2csc(Nc3ccccn3)n2)C1 (stereo not drawn) | 31.2% |
| Cc1csc(Nc2cccc(C3CN(CC(=O)NCc4ccccn4)CCO3)n2)n1 (stereo not drawn) | 8.57% |
| Cc1csc(Nc2cccc(C3CN(C(=O)CCn4ncc5ccccc54)CCO3)n2)n1 (stereo not drawn) | 18.8% |
| Cc1cnc(Nc2cccc(C(C(=O)N(C)C)C3CCN(C(=O)[C@H](CC(C)C)NC(=O)OC(C)(C)C)CC3)n2)s1 (stereo partly drawn) | 3.71% |
| Cc1csc(Nc2cccc(C3CN(C(=O)CCCc4ccc(F)cc4)CCO3)n2)n1 (stereo not drawn) | 25.2% |
| COc1ccc(C(=O)Nc2ccc(S(=O)(=O)Nc3cc(OC)nc(OC)n3)cc2)c(OC)c1 | 3.94% |
| O=C(O)COCCOCCNc1cc2c(cc1F)C(=O)N(C1CCC(=O)NC1=O)C2=O (stereo not drawn) | -7.7% |
| Cc1cnc(Nc2cccc(C3(C(=O)NCCO)CCN(C(=O)C4CCCCC4)CC3)n2)s1 | -5.96% |
| Cc1cnc(Nc2cccc(C3CCCN3C(=O)CCCc3ccc(F)cc3)n2)s1 (stereo not drawn) | 0.955% |
| COCC(=O)N1CCOC(c2cccc(Nc3nc(C)cs3)n2)C1 (stereo not drawn) | 2.9% |
| Cc1cc(C)nc(NS(=O)(=O)c2ccc(NC(=S)NC(=O)/C=C/c3ccccc3)cc2)n1 | -1.71% |
| COc1ccc2[nH]c3nc(SCC(=O)Nc4cc(Cl)ccc4OC)nnc3c2c1 | -18.5% |
| O=C(CCCOc1ccc(Cl)cc1)Nc1ccc(S(=O)(=O)Nc2ncccn2)cc1 | 0.13% |
| O=C(Cc1cccs1)Nc1ccc(Oc2ccc3c(c2)C(=O)N(c2ccc(O)cc2)C3=O)cc1 | -1.26% |
| CC(Oc1ccccc1)C(=O)Nc1ccc(S(=O)(=O)Nc2ncccn2)cc1 (stereo not drawn) | -0.515% |
| Cc1csc(Nc2cccc(C3CCCN3C(=O)c3ccc4c(c3)CCCN4C)n2)n1 (stereo not drawn) | 7.5% |
| Cc1cc(C)nc(NS(=O)(=O)c2ccc(NC(=O)CSc3nc4c(cc3C#N)CCCCC4)cc2)n1 | -5.67% |
| CC(=O)Nc1ccc(S(=O)(=O)Nc2ncccn2)cc1 | -3.27% |
| CCCc1cnc(Nc2cccc(C3CCN(C(=O)Cn4c(CC(C)C)nc5ccccc54)CC3)n2)s1 | -2.13% |
| O=C(O)CCOCCNc1cccc2c1C(=O)N(C1CCC(=O)NC1=O)C2=O (stereo not drawn) | -5.19% |
| COc1ccccc1CCC(=O)N1CCOC(c2cccc(Nc3ncc(C)s3)n2)C1 (stereo not drawn) | 10.8% |
| COC(C)(C)C(=O)N1CCCC(c2csc(Nc3ccc(C)cn3)n2)C1 (stereo not drawn) | 15.9% |
| Cc1nc(Nc2cccc(C3CCCN3C(=O)CCOc3cccc(F)c3)n2)sc1C (stereo not drawn) | 8.19% |

Reference: the supplement of paper PMC12340641
